tim10-1 inh: inhibits growth of tim10-1 mutant yeast | S. cerevisiae tim10-1 ts strain growth, BacTiter-Glo, 24 h | inhibition, % at 20 µM | 330,000 compounds, 2.2% hits;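 active = inhibition of at least 40%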;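 note: mutant grown at 25 °C; 0% = DMSO wells with yeast and 100% = wells holding no yeast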
tim23-1 inh: inhibits growth of tim23-1 mutant yeast; S. cerevisiae tim23-1 growth, BacTiter-Glo luminescence, 24 h; AID 463212; 330,000 compounds, 1.3% hits; inhibition, % at 20 µM;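 active = growth inhibition of the mutant yeast at or above 50%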;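 note: temperature-sensitive mutant grown at 25 °C; plate controls were DMSO-treated mutant yeast for no effect and medium wells lacking yeast for full effect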
TIM10 inh: inhibits growth of TIM10 yeast strain | inhibition, % at 10 µM | AID 463195 | 330,000 compounds, 1.4% hits | S. cerevisiae TIM10 strain growth, BacTiter-Glo luminescence, 24 h;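 active = inhibition of 40% or more at the single tested concentration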;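 note: wild-type TIM10 isogenic control strain grown at permissive 25 °C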
PfHsp90 yeast 2: growth inhibition of yeast expressing Plasmodium Hsp90; S. cerevisiae expressing PfHsp90, BacTiter-Glo ATP, 48 h; yeast lacking PDR1 and PDR3 efflux regulators; 310,000 compounds, 0.32% hits; inhibition, % at 9.4 µM;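 active = every replicate shows inhibition above about 80%, whatever the replicate mean, limit read from the data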;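 note: 0% = DMSO neutral controls and 100% = 20 µM radicicol positive controls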
Rce1 inhib: blocks yeast Ras-converting enzyme; Q03530; yeast membranes, quenched prenylated peptide cleavage fluorescence; calls only; 290,000 compounds, 0.27% hits;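 active = fall in fluorescence gain of 50% or more versus controls, with final raw signal at or below 3038400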;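 note: plate controls were neutral control wells for no effect and wells lacking membranes for full effect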
Target sequence (Q03530 whole entry, looked up): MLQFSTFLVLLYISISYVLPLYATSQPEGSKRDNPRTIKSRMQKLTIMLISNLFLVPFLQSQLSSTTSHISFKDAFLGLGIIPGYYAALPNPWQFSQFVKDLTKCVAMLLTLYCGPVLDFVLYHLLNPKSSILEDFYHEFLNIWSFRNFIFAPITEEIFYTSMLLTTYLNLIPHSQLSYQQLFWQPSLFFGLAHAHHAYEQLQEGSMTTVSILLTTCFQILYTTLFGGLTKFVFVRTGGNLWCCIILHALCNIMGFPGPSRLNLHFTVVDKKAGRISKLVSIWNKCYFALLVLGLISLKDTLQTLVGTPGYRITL
tim10-1 confirm: tim10-1 yeast growth inhibition, confirmed | AID 463213 | shares compounds with tim10-1 inh | S. cerevisiae tim10-1 ts strain growth, BacTiter-Glo, 24 h | inhibition, % at 20 µM | 7,400 compounds, 56% hits;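 active = inhibition of yeast growth at or above a set limit in either of two repeat tests at 20 µM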;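 note: tim10-1 mutant grown at permissive 25 °C to find synthetic lethal compounds; 0% = DMSO yeast wells and 100% = medium wells without yeast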
tim10 confirm: TIM10 yeast growth inhibition, confirmed. S. cerevisiae tim10 strain growth, BacTiter-Glo luminescence, 24 h. 4,600 compounds, 63% hits. shares compounds with TIM10 inh. inhibition, % at 10 µM. AID 463215;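 active = inhibition of yeast growth at or above a set limit in either of two replicates at 10 µM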;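 note: this counterscreen used the strain with wild-type TIM10; 0% = yeast with DMSO and 100% = medium wells lacking yeast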
* = called active by the depositor; i = inactive; · = no result shown. Compounds with a hit are over-represented: about 3.7% of the library has one in this group of screens.

SMILES | tim10-1 inh | tim23-1 inh | TIM10 inh | PfHsp90 yeast 2 | Rce1 inhib | tim10-1 confirm | tim10 confirm
CCOc1ccc(Br)cc1S(=O)(=O)NCC(c1ccc(OC)cc1)N1CCOCC1 (configuration not stated) | · | · | · | 12.1 | · | · | ·
CN(c1ccc(F)cc1)S(=O)(=O)c1ccc(Cl)c(C(=O)NCc2ccco2)c1 | 1.3 | 20.7 | 8.1 | -27.1 | · | · | ·
N#Cc1ccc2nc3c(nc2c1)CCCC3 | 20.8 | 5.5 | 2.6 | -25.8 | i | · | ·
COc1ccc(C(=O)O/N=C(\N)Cc2ccc([N+](=O)[O-])cc2)c(OC)c1 | 75.3* | 40.3 | 51.3* | 4.4 | i | 84.0* | 57.5*
C=CCN=C1SC(C)(C)C(=O)N1S(=O)(=O)c1ccc(C)cc1 | 20.5 | 17.3 | 19.1 | 6.4 | i | · | ·
S=c1[nH]nc(COc2ccccc2)n1/N=C/C(Cl)=C/c1ccccc1 | 59.5* | 44.5 | 51.6* | · | i | 55.6* | 45.5*
Cc1nn(-c2ccccc2)c(Cl)c1/C=C/C(=O)c1ccccc1 | 40.6* | -4.2 | 46.5* | -16.3 | i | 47.8* | 39.9*
Cc1cc(C#N)c2ccccc2n1 | 0.9 | 0.0 | 2.7 | -23.2 | i | · | ·
COc1cc2c(cc1OC)C(c1ccc(-c3ccc(Cl)cc3Cl)o1)=NCC2 | 51.1* | 44.6 | 47.6* | -56.1 | i | 26.6 | 35.6*
COc1ccc(N(CC(=O)N2CCN(c3ccccc3F)CC2)S(=O)(=O)c2c(C)noc2C)cc1 | 19.1 | 7.5 | 9.8 | 8.6 | i | · | ·
CSc1nc2ccc(NC(=O)c3ccc(F)c(F)c3)cc2s1 | -7.7 | -19.8 | 1.9 | 24.9 | i | · | ·
O=C(Nc1ncc2c(n1)-c1ccccc1OC2)c1cccc([N+](=O)[O-])c1 | 23.1 | 1.5 | 20.0 | 2.5 | i | · | ·
Cc1ccc(C)c(NC(=S)NCc2ccc3[nH]c4c(c3c2)CCCC4)c1 | 44.8* | 42.6 | 42.9* | 12.6 | i | 34.5* | 40.0*
CCNC(=S)N/N=C(\C)c1ccc2ccccc2c1OC(F)F | 47.2* | 32.5 | 55.8* | -1.2 | i | -1.5 | 41.3*
S=C(NCc1ccccc1)NNc1nc2ccccc2[nH]1 | 26.7 | -10.7 | -3.7 | 4.7 | i | · | ·
O=C(NCCc1ccccc1)c1n[nH]c2ccccc12 | -5.2 | -6.7 | -1.6 | -30.6 | i | · | ·
O=C(c1ccc([N+](=O)[O-])s1)N1CCN(c2ccccn2)CC1 | 49.2* | 45.8 | 43.9* | -4.4 | i | 47.8* | 43.5*
Cc1cc(=O)[nH]c(SCC(=O)N2CCCC2)n1 | -9.8 | -0.5 | 7.1 | -13.8 | · | · | ·
CC(=O)/C(=N\Nc1ccccc1)Sc1nnc(-c2ccccc2)n1-c1ccccc1 | 43.8* | 24.8 | 46.3* | 17.8 | i | 29.4 | 3.5
CC(C)(C)c1cnnn1-c1ccc(NC(=O)c2ccc3c(c2)OCO3)cc1 | 43.8* | 37.9 | 42.0* | -3.7 | i | 25.6 | 33.8*
O=C(c1ccc([N+](=O)[O-])s1)N1CCN(c2ccccc2)CC1 | 52.6* | 31.4 | 60.1* | 3.4 | i | 47.2* | 49.6*
Cc1ccc(Cl)cc1NC(=S)NCCCSC1CCCCC1 | 42.4* | 39.0 | 42.3* | -3.8 | i | 26.5 | 12.8
CC(C)C(NC(=O)c1ccc(F)cc1)C(=O)N1CCN(c2ccccn2)CC1 (configuration not stated) | 9.0 | 20.2 | 8.7 | · | · | · | ·
O=C(Nc1ccc(Nc2ccccc2)cc1)c1ccc(Cl)cc1Cl | -12.5 | 5.2 | -13.4 | · | i | · | ·
COc1ccc(OCC(=O)O/N=C(\N)Cc2ccc(Cl)cc2Cl)cc1 | 63.5* | 49.7 | 49.6* | -2.6 | i | 62.6* | 45.9*
SMILES | tim10-1 inh | tim23-1 inh | TIM10 inh | PfHsp90 yeast 2 | Rce1 inhib | tim10-1 confirm | tim10 confirm
COc1ccc(C(c2nnnn2C2CCCC2)N2CCc3ccccc3C2)cc1OC (configuration not stated) | · | · | · | 14.4 | i | · | ·
O=[N+]([O-])c1ccc(N/N=C/c2c[nH]c3ccccc23)cc1 | 22.4 | 33.2 | -40.3 | 61.0 | i | · | ·
COc1ccc(OC)c(C(=O)/C=C/c2cccnc2)c1 | 48.5* | 33.3 | 42.0* | 15.9 | i | 32.3* | 33.9*
Cc1cccc(-c2nnc3sc(-c4ccccc4C)nn23)c1 | 54.7* | 32.8 | 41.1* | -80.1 | i | 66.2* | 44.1*
CC1CCCN(c2ccc(C(=O)Nc3cccnc3)cc2[N+](=O)[O-])C1 (configuration not stated) | -6.8 | 18.6 | 7.7 | -14.4 | i | · | ·
Cc1cc(N2CCN(C(=O)c3ccco3)CC2)c2ccccc2n1 | -5.5 | 11.4 | -4.9 | -24.2 | i | · | ·
CC(C)NCC(O)COCCOc1ccc(C(C)(C)C)cc1 (configuration not stated) | 1.9 | 5.2 | -11.6 | 3.8 | i | · | ·
CC1CCN(C(=O)Cn2cnc3c(cnn3C(C)(C)C)c2=O)CC1 | -4.5 | 2.4 | -1.6 | -10.7 | i | · | ·
Cc1cc(S(=O)(=O)NCCCN2CCOCC2)c(C)cc1Cl | -14.8 | 4.7 | -16.1 | -3.9 | i | · | ·
N/C(=N\OC(=O)c1cc([N+](=O)[O-])ccc1Cl)c1ccccn1 | 18.8 | 27.6 | 9.8 | 10.0 | i | · | ·
O=C1S/C(=C\c2ccc(Cl)cc2)C(=O)N1CCn1cnnn1 | 42.9* | 37.4 | 43.3* | 3.3 | i | 34.7* | 18.2
C=CC[C@]12CC=CC(=O)[C@@]1(O)O[C@H](c1ccc(OC)c(OC)c1)[C@H]2C | 50.2* | 47.1 | 41.8* | · | i | 37.9* | 42.7*
CC(=O)Oc1ccc(N2C(=O)C3C(C2=O)C2(C)C=CC3(C)O2)cc1 (configuration not stated) | 55.5* | 2.2 | 83.2* | · | · | 92.7* | 87.4*
O=C(CCNS(=O)(=O)c1ccc(Br)s1)NC1CCCC1 | 8.6 | 12.7 | -12.8 | · | i | · | ·
CCc1ccc(C(=O)CN(C#N)c2nc(C)cc(C)n2)cc1 | 41.9* | 35.0 | 48.3* | 8.5 | i | 15.1 | -35.5
Cc1ccc(C(=O)Nc2ccc(S(=O)(=O)N3CCc4ccccc43)cc2)o1 | 49.1* | 47.2 | 51.6* | 1.2 | i | 33.1* | 43.4*
N/C(=N\OC(=O)c1cccc(F)c1)c1cccc([N+](=O)[O-])c1 | 23.7 | 12.0 | 14.0 | -8.8 | i | · | ·
Cc1cc(C)cc(NC(=S)NC(=O)Cc2ccccc2)c1 | 44.2* | 46.6 | 40.3* | -8.1 | i | 30.2* | 40.5*
COC(=O)C1=C(C)N=C2SC(C#N)=C(N)N2C1c1ccc(OCc2ccccc2)cc1 (configuration not stated) | 25.5 | 16.6 | 3.9 | 4.9 | i | · | ·
CC(/C=N/NC(=O)c1sc(N)nc1C)=C\c1ccccc1 | 16.7 | 19.4 | 11.4 | 1.9 | i | · | ·
